Reference: PubChem BioAssay

Tests used:
PEG-3 [1] = target: PEG-3 (UniProt Q6IN02); assay: inhibition of PEG-3 promoter-driven reporter – cell-based, HeLa, luciferase, CREF/GAPDH counter-screen panel, dose response (AID 624167); conditions: CREF/GAPDH counter-screens; HeLa PEG-Prom luciferase reporter, overnight, run 1, dose range 1, at 100 µM (top of the series) unless noted
PEG-3 [2] = target: PEG-3 (UniProt Q6IN02); assay: as above; conditions: CREF/GAPDH counter-screens; HeLa PEG-Prom luciferase reporter, overnight, run 2, dose range 1, at 100 µM (top of the series) unless noted
Rat fibroblasts (CREF) [3] = assay: as above; conditions: CREF/GAPDH counter-screens; run 1, dose range 1, at 100 µM (top of the series)
Rat fibroblasts (CREF) [4] = assay: as above; conditions: CREF/GAPDH counter-screens; run 2, dose range 1, at 100 µM (top of the series)
[5] = target: Tumor necrosis factor receptor superfamily member 10B (Homo sapiens) (UniProt O14763); assay: viability loss of caspase-8 NB7 cells with TRAIL – with/without TRAIL, luminescence panel, confirmation (AID 651596); conditions: NB7 neuroblastoma + caspase-8, TRAIL sensitization, NB7 Caspase-8, with TRAIL, mean of runs, at 10 µM, stronger effect = higher value
[6] = as above; conditions: NB7 neuroblastoma + caspase-8, without TRAIL, NB7 Caspase-8, without TRAIL, mean of runs, at 10 µM
[7] = NFkB reporter suppression in cystic fibrosis bronchial cells – cell-based, uHTS hits, panel, cytotoxicity readout, dose response (AID 624344); conditions: CF bronchial epithelial cells, PAF-induced NFkB reporter inhibition, with PAF, run 1; at 79 µM (top of the series) unless noted
[8] = as above; conditions: CF bronchial epithelial cells, PAF-induced NFkB reporter inhibition, with PAF, run 2; at 79 µM (top of the series) unless noted

Sequence of Tumor necrosis factor receptor superfamily member 10B (Homo sapiens) (O14763 whole entry, looked up): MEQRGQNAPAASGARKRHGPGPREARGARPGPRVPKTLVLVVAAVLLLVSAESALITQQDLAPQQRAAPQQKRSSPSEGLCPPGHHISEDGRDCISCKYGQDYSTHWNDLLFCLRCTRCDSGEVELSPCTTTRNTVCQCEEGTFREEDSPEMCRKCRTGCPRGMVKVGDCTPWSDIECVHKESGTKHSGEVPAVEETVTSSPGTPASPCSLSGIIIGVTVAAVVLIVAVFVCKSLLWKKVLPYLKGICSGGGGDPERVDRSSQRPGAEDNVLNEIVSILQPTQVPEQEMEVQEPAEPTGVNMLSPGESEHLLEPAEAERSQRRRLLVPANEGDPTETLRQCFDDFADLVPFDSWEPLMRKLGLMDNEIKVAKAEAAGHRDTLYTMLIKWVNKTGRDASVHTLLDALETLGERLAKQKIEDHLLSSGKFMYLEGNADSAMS
Sequence of PEG-3 (Q6IN02 whole entry, looked up): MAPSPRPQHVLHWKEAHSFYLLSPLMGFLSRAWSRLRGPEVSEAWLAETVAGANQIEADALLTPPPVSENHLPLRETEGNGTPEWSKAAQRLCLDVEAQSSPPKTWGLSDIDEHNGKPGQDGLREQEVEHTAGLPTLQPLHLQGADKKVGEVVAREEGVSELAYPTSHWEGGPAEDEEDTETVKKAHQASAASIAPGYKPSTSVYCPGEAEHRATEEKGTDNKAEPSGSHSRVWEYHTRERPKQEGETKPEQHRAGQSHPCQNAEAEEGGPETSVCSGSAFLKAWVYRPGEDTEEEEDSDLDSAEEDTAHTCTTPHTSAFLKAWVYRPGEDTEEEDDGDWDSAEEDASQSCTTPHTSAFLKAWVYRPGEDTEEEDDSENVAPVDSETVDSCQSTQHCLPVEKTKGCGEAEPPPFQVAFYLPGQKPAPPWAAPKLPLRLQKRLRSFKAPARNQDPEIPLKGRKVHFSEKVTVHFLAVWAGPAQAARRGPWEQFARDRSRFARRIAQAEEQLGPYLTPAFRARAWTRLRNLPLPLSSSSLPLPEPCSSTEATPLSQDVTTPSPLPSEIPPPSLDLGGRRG

Row | Structure (SMILES) | inhibition (PEG-3 [1]) | inhibition (PEG-3 [2]) | inhibition (Rat fibroblasts (CREF) [3]) | inhibition (Rat fibroblasts (CREF) [4]) | activity [5] | activity [6] | inhibition [7] | inhibition [8]
1 | CCc1ccc(/C=C2\SC(=S)N(CCCC(=O)Nc3ccccn3)C2=O)cc1 | 92.7% | 81% | -3.09% | 94.6% | – | – | – | –
2 | CN(C)c1ccc(C=c2c3ccccc3n3c2cc(-c2ccccc2)[n+]3C)cc1 | 98.9% | 102% | 101% | 100% | – | – | – | –
3 | Cc1cc(C(=O)Nc2cccc(C(=O)O)c2)oc1C | 88.1% | 85.8% | 49.8% | 52.7% | – | – | – | –
4 | CCCC(=O)NC(c1ccc(C(C)C)cc1)c1ccc2cccnc2c1O (stereo not drawn) | 95.6% | 82.8% | 17.4% | 7.77% | – | – | – | –
5 | CC1CC(C)C(=O)C(C(CC2CC(=O)NC(=O)C2)OC(=O)CC(=O)c2ccccc2)C1 (stereo not drawn) | 72.4% | 85.5% | 44.6% | 23.7% | – | – | – | –
6 | COC(=O)C1C=CC(OC2OC(COC(C)=O)C(OC(C)=O)C(OC(C)=O)C2OC(C)=O)n2c(=O)n(-c3ccccc3)c(=O)n21 (stereo not drawn) | 99.8% | 98.3% | 98.1% | 99.1% | – | – | – | –
7 | CCN1C=CC(=C2C(=O)c3ccccc3C2=O)C=C1 | 96.8% | 98.3% | 99.8% | 101% | – | – | – | –
8 | O=C1C(Cl)=C(Nc2ccccc2)C(=O)c2ccccc21 | 102% | 101% | 96.9% | 99.8% | – | – | – | –
9 | O=C(NCCc1ccccc1)c1ccc2c(c1)OCCCO2 | 101% | 102% | 100% | 99.5% | – | – | – | –
10 | Cc1c([N+](=O)[O-])cc(N2C(=O)C=CC2=O)cc1[N+](=O)[O-] | 102% | 102% | 99.5% | 100% | – | – | – | –
11 | CN1CCC2(CC1)N=C(c1ccc(F)cc1)C(=S)N2C(=O)c1ccc(C(C)(C)C)cc1 | 102% | 99% | 98.7% | 68.4% | – | – | – | –
12 | Oc1c(Br)cc(Br)c2cccnc12 | 81.8% | 71% | 88.2% | 94.5% | – | – | – | –
13 | Cc1ccc(-c2nc(-c3ccccn3)no2)cc1Cl | 102% | 95.2% | 99.3% | 99.4% | – | – | – | –
14 | Cc1ccsc1/C=N/Nc1cccc(C(=O)O)c1 | 98.1% | 88.9% | 51.5% | 42.9% | – | – | – | –
15 | Cc1ccc(C(C[N+](=O)[O-])Sc2ccc(N)cc2)cc1 (stereo not drawn) | 98.7% | 101% | 96.1% | 96.3% | – | – | – | –
16 | O=C(N/N=C/c1cc([N+](=O)[O-])ccc1O)c1ccc(COc2ccc3c(c2)CCC3)o1 | 52.4% | 95.1% [run 2, dose range 1, at 25 µM] | 29.5% | 55.1% | – | – | – | –
17 | O=c1c(Cl)c(N2CCCCC2)cnn1-c1nc2ccccc2[nH]1 | 96.7% | 95% | 100% | 100% | 96.4% | 96.5% | – | –
18 | CCOC(=O)c1c(SCCN2CCCCC2)n(-c2ccccc2)c(=S)n(-c2ccccc2)c1=O | 97.7% | 102% | 90.4% | 94.6% | – | – | – | –
19 | O=C(O)c1ccc(N/N=C/c2ccc3nccnc3c2)cc1 | 101% | 102% | 58.2% | 45.3% | – | – | – | –
20 | O=C(O)c1ccc(CN2C(=O)c3cccc4c([N+](=O)[O-])ccc(c34)C2=O)cc1 | 99% | 100% | 71.3% | 98.6% | – | – | – | –
21 | COC(=O)c1c(N)sc(C(=O)NCCc2ccccc2)c1C | 101% | 102% | 93.6% | 92.9% | – | – | – | –
22 | COc1cccc(OC)c1C(=O)Nc1cc(C)nn1-c1nc2ccccc2[nH]1 | 37.6% | 65.1% | 2.09% | 12.6% | – | – | 111% | 101%
23 | CC(C)CC(=NNC(=O)c1ccncc1)c1cc(Cl)ccc1O | 76.9% | 93.6% [run 2, dose range 1, at 50 µM] | 73.9% | 81.7% | – | – | – | –
24 | COc1ccc(/C=C/c2nc3ccccc3n2C)cc1 | 99.2% | 97.5% | 100% | 99.9% | 97.2% | 97.1% | – | –
25 | C/C(=N\NC(=O)c1n[nH]c2c1CCC2)c1cccs1 | 98.6% | 99.7% | 96.7% | 94.4% | 80.4% | 76.2% | – | –
